Laboratory results reported in the supplement of paper PMC6805474.

Tests used:
[1] = tested on: Schistosoma mansoni schistosomula (LE); test: XTT viability relative to DMSO control; higher = more viable (less active); conditions: 72 h; 10 µM
Description: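 XTT/PMS was then added for a further 24 h (72 h total) and A450 was read. % viability = (sample - heat-killed control)/(DMSO control - heat-killed control) x 100, from duplicate wells in two independent experiments.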

[2] = tested on: Schistosoma mansoni schistosomula (NMRI); test: phenotypic severity score (0-4); higher = more antischistosomal effect, active = 2 or more; conditions: 10 µM
[3] = tested on: Schistosoma mansoni schistosomula (Liberian); test: drug effect (1 - score/DMSO control score) (fraction); higher = more antischistosomal effect, active = 0.5 or more; extreme values may be limits of the assay; conditions: 10 µM
In short: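 A plate was valid only if its 0.1% DMSO wells averaged a score of at least 2. Those wells ran beside duplicate wells in which 50 Liberian-strain Schistosoma mansoni schistosomula each, transformed mechanically from cercariae and pre-incubated at least 12 h, met 10 µM compound in Medium 199 with 5% FCS at 37 °C, 5% CO2. Scoring was visual at 10× at 24, 48 and 72 h, from 3 (normal) to 0 (dead) in quarter-point steps. Drug effect was derived from the mean test-well score against the mean DMSO-well score, with negatives set to zero.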
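Throughout, for phenotypic severity score (0-4): visual microscopic scoring of shape, motility and density changes versus 0.5% DMSO solvent controls, one point per descriptor, degeneracy or death scored 4, mean of duplicate wells.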

NCC(=O)N1CCn2c(nc(-c3ccccc3)c2Nc2ccc3c(c2)OCO3)C1
129%: XTT viability [1]
inactive: phenotypic severity score ([2]; 24 h) 0 | phenotypic severity score ([2]; 48 h) 0 | drug effect ([3]; 24 h) 0.297 | drug effect ([3]; 48 h) 0.444
active: phenotypic severity score ([2]; 72 h) 2 | drug effect ([3]; 72 h) 0.688

COc1cccc(OC)c1C(=O)Nc1ccc(Cl)c(-c2nc3ccccc3s2)c1
active: phenotypic severity score ([2]; 24 h) 2 | phenotypic severity score ([2]; 48 h) 2 | phenotypic severity score ([2]; 72 h) 2 | drug effect ([3]; 48 h) 0.5 | drug effect ([3]; 72 h) 0.625
108%: XTT viability [1]
inactive: drug effect ([3]; 24 h) 0.4

Cc1cc(NCC(C)C)c2n[nH]c(-c3ccccc3)c2n1
92.7%: XTT viability [1]
inactive: phenotypic severity score ([2]; 24 h) 0 | phenotypic severity score ([2]; 48 h) 0 | phenotypic severity score ([2]; 72 h) 0 | drug effect ([3]; 24 h) 0.105 | drug effect ([3]; 48 h) 0.111 | drug effect ([3]; 72 h) 0.0625

CCCc1ccc(S(=O)(=O)Nc2ccc(CN3CCN(CC4CC4)CC3)cc2)cc1
108%: XTT viability [1]
inactive: phenotypic severity score ([2]; 24 h) 0 | phenotypic severity score ([2]; 48 h) 0 | phenotypic severity score ([2]; 72 h) 0 | drug effect ([3]; 24 h) 0.15 | drug effect ([3]; 48 h) 0.167 | drug effect ([3]; 72 h) 0.375

O=C(Nc1ccccc1)c1ccc(-c2cc3ccncc3cc2OC2CCNCC2)s1
-18.1%: XTT viability [1]
inactive: phenotypic severity score ([2]; 24 h) 0 | phenotypic severity score ([2]; 48 h) 0 | phenotypic severity score ([2]; 72 h) 0 | drug effect ([3]; 24 h) 0.15 | drug effect ([3]; 48 h) 0.459 | drug effect ([3]; 72 h) 0.455

Nc1ncnc2c1ncn2C[C@@H](O)[C@@H](O)C(=O)O
inactive: phenotypic severity score ([2]; 24 h) 0 | phenotypic severity score ([2]; 48 h) 0 | phenotypic severity score ([2]; 72 h) 0 | drug effect ([3]; 24 h) 0.1 | drug effect ([3]; 48 h) 0.189 | drug effect ([3]; 72 h) 0.222
63.7%: XTT viability [1]

O=C(Nc1cccc(Cl)c1)c1cnc(N2CCN(c3ccncc3)CC2)c(Cl)c1
3.67%: XTT viability [1]
active: phenotypic severity score ([2]; 24 h) 2 | phenotypic severity score ([2]; 48 h) 4 | phenotypic severity score ([2]; 72 h) 4 | drug effect ([3]; 24 h) 0.8 | drug effect ([3]; 48 h) 0.946 | drug effect ([3]; 72 h) 1

COc1ccc(C2=NCCN2)cc1-c1cn(-c2cccc(C3=NCCN3)c2)nn1
inactive: phenotypic severity score ([2]; 24 h) 0 | phenotypic severity score ([2]; 48 h) 0 | phenotypic severity score ([2]; 72 h) 0 | drug effect ([3]; 24 h) 0.1 | drug effect ([3]; 48 h) 0.111 | drug effect ([3]; 72 h) 0.25
85.9%: XTT viability [1]

CC1CCCN(C(=O)C(C)Nc2cc(Cl)ccc2N2CCOCC2)C1 (configuration not stated)
137%: XTT viability [1]
inactive: phenotypic severity score ([2]; 24 h) 0 | phenotypic severity score ([2]; 48 h) 0 | phenotypic severity score ([2]; 72 h) 0 | drug effect ([3]; 24 h) 0.15 | drug effect ([3]; 48 h) 0.222 | drug effect ([3]; 72 h) 0.375

COc1cccc(NC(=O)c2c(NC(=O)c3cccnc3)sc3c2CCC3)c1
94.4%: XTT viability [1]
inactive: phenotypic severity score ([2]; 24 h) 0 | phenotypic severity score ([2]; 48 h) 0 | phenotypic severity score ([2]; 72 h) 0 | drug effect ([3]; 24 h) 0.25 | drug effect ([3]; 48 h) 0.222 | drug effect ([3]; 72 h) 0.438

CS(=O)(=O)N1CCC(CCn2nc(Cc3cccc4ccccc34)c3c(N)ncnc32)CC1
active: drug effect ([3]; 72 h) 0.509
inactive: phenotypic severity score ([2]; 24 h) 0 | phenotypic severity score ([2]; 48 h) 0 | phenotypic severity score ([2]; 72 h) 0 | drug effect ([3]; 24 h) 0.273 | drug effect ([3]; 48 h) 0.45
90.7%: XTT viability [1]

CCCn1c(CNc2ccccc2O)nc2ccccc21
inactive: phenotypic severity score ([2]; 24 h) 0 | phenotypic severity score ([2]; 48 h) 0 | phenotypic severity score ([2]; 72 h) 0 | drug effect ([3]; 24 h) 0.136 | drug effect ([3]; 48 h) 0.2 | drug effect ([3]; 72 h) 0.182
337%: XTT viability [1]

CC(=O)NC[C@@H]1CN(c2ccc(N3CCOCC3)c(F)c2)C(=O)O1
94.2%: XTT viability [1]
inactive: phenotypic severity score ([2]; 24 h) 0 | phenotypic severity score ([2]; 48 h) 0 | phenotypic severity score ([2]; 72 h) 0 | drug effect ([3]; 24 h) 0.227 | drug effect ([3]; 48 h) 0.2 | drug effect ([3]; 72 h) 0.182

NCC(c1cccs1)S(=O)(=O)c1ccccc1 (configuration not stated)
45.2%: XTT viability [1]
active: phenotypic severity score ([2]; 72 h) 2
inactive: phenotypic severity score ([2]; 24 h) 1 | phenotypic severity score ([2]; 48 h) 1 | drug effect ([3]; 24 h) 0.15 | drug effect ([3]; 48 h) 0.05 | drug effect ([3]; 72 h) 0.0556

CC(c1cc(Cl)cc(Cl)c1)N(C)c1ncc2c(N)nc(N)nc2n1 (configuration not stated)
42.2%: XTT viability [1]
inactive: phenotypic severity score ([2]; 24 h) 0 | phenotypic severity score ([2]; 48 h) 0 | phenotypic severity score ([2]; 72 h) 0 | drug effect ([3]; 24 h) < 0 | drug effect ([3]; 48 h) < 0 | drug effect ([3]; 72 h) 0.167

CN1CCCC1CCO[C@](C)(c1ccccc1)c1ccc(Cl)cc1 (some centres not stated)
active: phenotypic severity score ([2]; 24 h) 2 | phenotypic severity score ([2]; 48 h) 4 | phenotypic severity score ([2]; 72 h) 4 | drug effect ([3]; 24 h) 0.9 | drug effect ([3]; 48 h) 1 | drug effect ([3]; 72 h) 1
46.6%: XTT viability [1]

Cc1ccc2oc(-c3cc(NC(=O)Cc4ccccc4)ccc3Cl)nc2c1
inactive: phenotypic severity score ([2]; 24 h) 1 | phenotypic severity score ([2]; 48 h) 0 | phenotypic severity score ([2]; 72 h) 0 | drug effect ([3]; 24 h) 0.227 | drug effect ([3]; 48 h) 0.25 | drug effect ([3]; 72 h) 0.236
109%: XTT viability [1]

Cc1noc(C)c1C(=O)N1CCCC(c2[nH]c3c(C)cccc3c2-c2ccncc2)C1 (configuration not stated)
active: phenotypic severity score ([2]; 24 h) 4 | phenotypic severity score ([2]; 48 h) 4 | phenotypic severity score ([2]; 72 h) 4 | drug effect ([3]; 48 h) 0.5 | drug effect ([3]; 72 h) 0.778
67.5%: XTT viability [1]
inactive: drug effect ([3]; 24 h) 0.35

COc1ccc(CN2CCOc3ccc(C(C)(O)CN(C)C)cc3C2)cc1C (configuration not stated)
inactive: phenotypic severity score ([2]; 24 h) 0 | phenotypic severity score ([2]; 48 h) 0 | phenotypic severity score ([2]; 72 h) 1 | drug effect ([3]; 24 h) 0.1 | drug effect ([3]; 48 h) 0.0556 | drug effect ([3]; 72 h) < 0
120%: XTT viability [1]

O=C(NCc1ccco1)N1CCN(Cc2ccc(Cl)s2)CC1
93.6%: XTT viability [1]
inactive: phenotypic severity score ([2]; 24 h) 0 | phenotypic severity score ([2]; 48 h) 0 | phenotypic severity score ([2]; 72 h) 0 | drug effect ([3]; 24 h) 0.136 | drug effect ([3]; 48 h) 0.3 | drug effect ([3]; 72 h) 0.345

Nc1nc2ccc(-c3cncc(Oc4ccc(F)cc4)c3)cc2[nH]1
active: phenotypic severity score ([2]; 24 h) 2 | drug effect ([3]; 48 h) 0.556 | drug effect ([3]; 72 h) 0.688
inactive: phenotypic severity score ([2]; 48 h) 1 | phenotypic severity score ([2]; 72 h) 1 | drug effect ([3]; 24 h) 0.3
111%: XTT viability [1]
